# The full ranking holds about 18,000 sequences; the median of “log2 normalized intensity” is about 0.36, and the highest 2% start at about 7.3. This excerpt belongs to a sample that is enriched for the highest values.
# Biological target: T1, HNF4alpha8 (COS-7 nuclear extract) (Homo sapiens, UniProt P41235-5 1-452)
# T1 sequence: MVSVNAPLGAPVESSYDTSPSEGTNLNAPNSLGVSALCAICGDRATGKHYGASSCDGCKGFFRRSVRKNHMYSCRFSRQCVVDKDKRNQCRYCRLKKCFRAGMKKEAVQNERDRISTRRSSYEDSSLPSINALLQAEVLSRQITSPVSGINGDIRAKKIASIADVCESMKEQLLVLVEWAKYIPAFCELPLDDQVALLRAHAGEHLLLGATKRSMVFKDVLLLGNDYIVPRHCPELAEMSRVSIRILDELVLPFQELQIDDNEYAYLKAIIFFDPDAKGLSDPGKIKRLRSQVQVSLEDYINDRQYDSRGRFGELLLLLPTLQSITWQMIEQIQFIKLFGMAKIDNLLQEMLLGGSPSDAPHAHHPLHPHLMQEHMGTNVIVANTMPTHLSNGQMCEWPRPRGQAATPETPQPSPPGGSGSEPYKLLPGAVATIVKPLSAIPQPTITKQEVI
# Assay: protein-binding microarray; COS-7 nuclear extract on double-stranded Agilent 4x180k PBM; binding buffer, salt, pH and temperature not given in the material; high values mean tight binding
# Conditions: chain copies: 2; label: 3' end of strand 1 on the slide; dsDNA, one strand shown
# Procedure, shortened: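 Double-stranded oligonucleotides of ~60 nt, representing ~44,000 test sequences in quadruplicate, made up a custom Agilent SurePrint G3 4x180k array. Nuclear extracts from COS-7 cells transiently transfected by CaPO4 with a human HNF4α isoform expression vector were applied, and bound HNF4α was imaged at 2-µm resolution on an Agilent G2565CA scanner. Binding signal refers to the background-corrected, normalized gProcessedSignal output of Agilent software.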
row,Sequence,binding signal [log2 normalized intensity]
1,GTGACGGAGGTGACCTTTGGTTGTCCTTACGCCTAGGGAGATTAGAGTATCGGTCGA,4.94
2,ACATCTTGATTTAGCCCAGTGAGACCCATTGCCTAGGGAGATTAGAGTATCGGTCGA,0.922
3,ACCCATGTTTGCCCTTGATAAGAGCTGCTCGCCTAGGGAGATTAGAGTATCGGTCGA,0.685
4,ATAGCAAACACGATTGGATGGAAGGTCCTTGCCTAGGGAGATTAGAGTATCGGTCGA,0.748
5,GGAGGAGACTTTGACCTCTGCTAGGTTTGGGCCTAGGGAGATTAGAGTATCGGTCGA,5.5
6,GGAACCCCACCCCCACGCCCCCCAGCGGAAGCCTAGGGAGATTAGAGTATCGGTCGA,7.38
7,CCTAAGCCTTATTATCTGCTTTTATGACCTGCCTAGGGAGATTAGAGTATCGGTCGA,3.51
8,CCCTTCCTGCTTCCAGGCTTGTACCTTGACGCCTAGGGAGATTAGAGTATCGGTCGA,3.23
9,CTGTTTGACCAAAGCTACTCATCATGAACTGCCTAGGGAGATTAGAGTATCGGTCGA,0.948
10,GACCTTTGACCTTTATACCTGTACGTTACTGCCTAGGGAGATTAGAGTATCGGTCGA,7.64
11,AGAAGGAAAAGGCCTGACCTTTGCCCTCTGGCCTAGGGAGATTAGAGTATCGGTCGA,10.4
12,TTGGACAGGGTGACGTCATTGGAAATCCGAGCCTAGGGAGATTAGAGTATCGGTCGA,0.187
13,CTCCTGGACTTTGGTCTCATGGGCCTAAACGCCTAGGGAGATTAGAGTATCGGTCGA,5.27
14,TACTTAGTGTTTTATGTGTATTTACTTATTGCCTAGGGAGATTAGAGTATCGGTCGA,1.74
15,TGCCAGCCCCGAGATAACCCCTCTCCAAGCGCCTAGGGAGATTAGAGTATCGGTCGA,4.43
16,ACCTTTGACCCTTCTCTGGGAGAAAGGGAGGCCTAGGGAGATTAGAGTATCGGTCGA,3.86
17,AGTCAATCCCGTGGACTTTGCCTGCCCATCGCCTAGGGAGATTAGAGTATCGGTCGA,5.08
18,TGGACAACTGTACTTTGGACTGGGGACCTGGCCTAGGGAGATTAGAGTATCGGTCGA,6.02
19,ATCTCCCAGTTCTTTTGACCTTTGCCTCATGCCTAGGGAGATTAGAGTATCGGTCGA,8.61
20,ATGACCCAAACTTCACAAAAATGAGTGCAAGCCTAGGGAGATTAGAGTATCGGTCGA,-0.806
21,TGCACATTCCCTCCAGCAGGGGATGCCCTTGCCTAGGGAGATTAGAGTATCGGTCGA,2.84

row,Sequence,binding signal [log2 normalized intensity]
1,TTAGCCCAGTGAGACCCATTTTGGACTTTGGCCTAGGGAGATTAGAGTATCGGTCGA,7.42
2,CATCATAAACCCGATCCTTACTATTAGGTCGCCTAGGGAGATTAGAGTATCGGTCGA,1
3,CTTTGTTTACTTAACCTTTGATCATATGCAGCCTAGGGAGATTAGAGTATCGGTCGA,5.75
4,AACATCATAGAGTGTACTTATGCAGACCTGGCCTAGGGAGATTAGAGTATCGGTCGA,0.968
5,TGGACATTGGCCCTTTGACCTTTAATCAAGGCCTAGGGAGATTAGAGTATCGGTCGA,7.21
6,CATCGGACTTTGATCTGCCACATACCTTTAGCCTAGGGAGATTAGAGTATCGGTCGA,5.04
7,GCAGTTTTTGATCAAGGAGGACTTTGGAATGCCTAGGGAGATTAGAGTATCGGTCGA,7.54
8,TGGGGTATCAGGTGGTGATGGTGGGAGGGAGCCTAGGGAGATTAGAGTATCGGTCGA,-0.797
9,GTCCTTCCCAAGTCCTGCATGTGTTCACACGCCTAGGGAGATTAGAGTATCGGTCGA,1.21
10,AAAAGGATGCTAGGTTTGTGAGTCCAAAGGGCCTAGGGAGATTAGAGTATCGGTCGA,5.08
11,TGGTTTTCCAATCTGGTGAAAGATGATGAGGCCTAGGGAGATTAGAGTATCGGTCGA,0.365
12,CCCCCAGTGGAATGTGCCCTTTGACCTCTCGCCTAGGGAGATTAGAGTATCGGTCGA,10.3
13,TTTCTCTTTTGACCTTTGGACTTTCACATTGCCTAGGGAGATTAGAGTATCGGTCGA,11
14,CTGACAAGTATCTCGGTCAAACCTTTGACCGCCTAGGGAGATTAGAGTATCGGTCGA,6.35
15,GGGGAAATGACCTTTGTCCAGCTGTGCCGAGCCTAGGGAGATTAGAGTATCGGTCGA,7.01
16,GTAAGCACAAAGTACAGCTTTTTGTTTGTGGCCTAGGGAGATTAGAGTATCGGTCGA,2.02
17,TATGTGCTCACTCCTGGGACAAGGACTTTGGCCTAGGGAGATTAGAGTATCGGTCGA,3.11
18,TTGTTCAATAAGCAATACATTGAACTTTGAGCCTAGGGAGATTAGAGTATCGGTCGA,8.23
19,AAGCTATTCACTTTTTGGCCTTTGGCTGTTGCCTAGGGAGATTAGAGTATCGGTCGA,3.01
20,AGTGCTGCATGCAAAAAGGCTGACCTTTGAGCCTAGGGAGATTAGAGTATCGGTCGA,8.62
21,TTGATCCAGGATCCTTCTTGACCAGGCAAGGCCTAGGGAGATTAGAGTATCGGTCGA,0.747

# Source: PMC10726135, “HNF4α isoforms regulate the circadian balance between carbohydrate and lipid metabolism in the liver”
